In PubChem BioAssay AID686976 (The Scripps Research Institute Molecular Screening Center, 2013):
In all, about 1,900 compounds went through this assay and about 320 (17%) were called active. Only a sample is shown. Values without a mark were called inactive. Cut-off read from the data, not from the text of the source: active = inhibition above about 30%; inactive = the rest.

Test system: CCHF virus ovarian tumor domain protease (vOTU, L protein)
Assay: CCHFV vOTU protease inhibitors, confirmation, biochemical, Pep-AMC substrate, fluorescence (AID 686976)
Conditions: Recombinant CCHFV vOTU, at 11.5 µM, active compounds read high

| SMILES | inhibition |
| --- | --- |
| C=CCC[C@@H](CCCCC)OC(=O)/C=C/[C@@H](O)[C@H](O)C[C@H](O)CC=C | -0.24% |
| Cc1oc2c(F)c(F)c(F)c(F)c2c1S(=O)(=O)Nc1cccc(C(F)(F)F)c1 | 13.9% |
| COC(=O)[C@@]12C[C@@H](CC(=O)NCc3cccc(C(F)(F)F)c3)C(=O)N(Cc3ccco3)C1=CCC(C)(C)C2 | 12.2% |
| Cc1cc(C(=O)N/N=C/c2ccc(O)c([N+](=O)[O-])c2)c(C)n1-c1ccc(F)cc1 | 8.57% |
| Cc1ccc(CSc2nc(-c3ccccc3)c(C#N)c(=O)[nH]2)cc1 | 13.2% |
| Cc1ccccc1-n1c(SCC(=O)Nc2cccc3ccccc23)nc(O)cc1=O | -11.1% |
| COc1ccc(C(=O)/C=C/c2ccc(-c3ccccc3)cc2)cc1CSCC(=O)O | 0.4% |
| O=C(COc1ccc(Cl)cc1)N1CCN(c2cccc(C(F)(F)F)c2)CC1 | -7.38% |
| CCCSc1nc(NCc2ccco2)c2c3c(sc2n1)COC(C)(CC)C3 (stereo unspecified) | -14.8% |
| Cc1cccc(C)c1NC(=O)CNC(=O)c1c(C)nn(-c2ccccc2)c1C | -17.8% |
| Cn1c(=NC(=O)c2cnccn2)sc2ccccc21 | 5.19% |
| CC(=O)N1CCN(c2ccc(NCc3ccc(C(C)C)cc3)cc2)CC1 | -11.5% |
| CN(C)c1ccc(N/C=C/C(=O)C(F)(F)F)cc1 | 5.61% |
| CCOC(=O)c1c(C)[nH]c2c1-c1ccccc1C(=O)C2=O | 98.7% (active) |
| Cc1nnc(SC(C)C(=O)Nc2ccc(S(=O)(=O)NC3CCCCC3)cc2)s1 (stereo unspecified) | -7.87% |
| Clc1ccc(C2=CSC3=Nc4cccc5cccc(c45)N23)cc1 | 94.7% (active) |
| CC(C(=O)Nc1ccccc1-c1ccccc1)N1CCOCC1 (stereo unspecified) | -10.3% |
| CCCS(=O)(=O)NC(=O)C1(C)CCN(C(=O)c2sccc2C)C1 (stereo unspecified) | -18.9% |
| Oc1ccc(N=Cc2sc3ccccc3c2Cl)cc1 | -0.82% |
| O=C(OCC(=O)c1cccs1)c1ccc([N+](=O)[O-])o1 | -0.43% |
| COc1ccccc1C1C(C#N)=C(N)Oc2c1c(-c1ccccc1)nn2-c1ccccc1 (stereo unspecified) | 1.06% |
| CCCCCC(=O)N1C[C@H](O)[C@@H](n2cc(COC(=O)c3ccccc3)nn2)C[C@@H]1c1ccc(C)cc1 | 7.84% |
| CC(C)Cn1c(N)c(C(=O)NCc2cccs2)c2nc3ccccc3nc21 | -76.7% |

| SMILES | inhibition |
| --- | --- |
| COc1ccc2c(c1)c(=Cc1ccc(N(C)C)cc1)c1cc(-c3ccccc3)[n+](C)n12 | -15.8% |
| Oc1ccc(N=Cc2c(O)ccc3ccccc23)cc1 | 4.75% |
| CC(C)(C)c1ccc(S(=O)(=O)NCC2CCN(C(=O)C(=O)c3cc4ccccc4o3)CC2)cc1 | -5.86% |
| Cc1oc2c(c1C(=O)N1CCOCC1)C(=O)c1ccccc1C2=O | 41% (active) |
| CN(C)N1C(N)=C(C#N)C(c2ccc(Br)cc2)C2=C1CCCC2=O (stereo unspecified) | -25.8% |
| Cc1nnc(NC(=O)Nc2ccc(Cl)c(Cl)c2)s1 | -15.1% |
| O=C(NCCc1ccc(Cl)cc1Cl)c1cc([N+](=O)[O-])c[nH]c1=O | -6.11% |
| COc1ccc(C(=O)COC(=O)c2ccc([N+](=O)[O-])s2)cc1OC | 12.4% |
| CCn1nnnc1SCC(=O)Nc1ccc(N(C)C)cc1 | 6.35% |
| CCOC(=O)c1ccc(Nc2cc3ccccc3c(=O)[nH]2)cc1 | 24.6% |
| COc1ccc(NC(=O)C[C@H]2C(=O)N(CCc3ccccc3)C[C@@H]2C)cc1 | -25.5% |
| O=C1NC(c2ccc(-c3ccccc3[N+](=O)[O-])o2)C(C(=O)c2ccc(Cl)cc2)C(O)(C(F)(F)F)N1 (stereo unspecified) | 34.9% (active) |
| COC(=O)[C@]12C[C@H](CC(=O)NCc3ccc(C)o3)C(=O)N(CCC3=CCCCC3)C1=C[C@H](C(C)(C)C)O[C@@H]2C | 9.58% |
| CC1CCCCC12NC(=O)N(CC(=O)OCC(=O)NCc1ccc(F)cc1)C2=O (stereo unspecified) | -0.61% |
| CCN(CC)CCCC(C)n1c2nc(=O)[nH]c(=O)c-2nc2cc(Cl)ccc21 (stereo unspecified) | 98.9% (active) |
| O=C(O)c1ccccc1/C=N/Nc1ccc(S(=O)(=O)Nc2ccc(Cl)cc2)cc1[N+](=O)[O-] | 12.4% |
| Cc1cc(C)cc(NC(=S)NCCc2c[nH]c3ccccc23)c1 | -3.11% |
| Oc1c(CN2CCN(c3ccc(F)cc3)CC2)cc(Cl)c2cccnc12 | -0.25% |
| Nc1ccc(N=Nc2ccccc2Cl)c(N)n1 | 8.04% |
| COc1ccc(F)cc1C(=O)C1CCCN(C(=O)CCc2ccccn2)C1 (stereo unspecified) | -14.7% |
| CN1CCN(Cc2nc3cc(NC(=O)COc4ccc([N+](=O)[O-])cc4)ccc3n2C)CC1 | -12.5% |
| CCc1ccc(OCC(=O)NCC(c2ccc(Cl)cc2)N2CCCCC2)cc1 (stereo unspecified) | 14.2% |
| CCOC(=O)c1ccc(NC(=O)c2nc[nH]c2C(=O)N[C@@H](CCCCNC(=O)OC(C)(C)C)C(=O)OC(C)(C)C)cc1 | 12.5% |

| SMILES | inhibition |
| --- | --- |
| Cc1cc(C)c2c(=O)[nH]c(SCC(=O)Nc3ccc(Br)cc3)nc2n1 | -13.3% |
| O=C(O)c1cc(S(=O)(=O)Nc2ccc3cn[nH]c3c2)ccc1Br | -10.8% |
| CCN(CC)P(=O)(Oc1cccc(C)c1)N(CC)CC | -12.8% |
| COc1ccc2c(c1)C(C)=CC(C)(C)N2C(=O)Nc1ccccc1 | -94.5% |
| CCN(CC(=O)Nc1c(F)cccc1F)C(=O)c1cnc(C)cn1 | 2.27% |
| COc1ccc(S(=O)(=O)/N=C2\C=C(NS(=O)(=O)c3ccccc3)C(=O)c3ccccc32)cc1 | 33% (active) |
| Oc1ccc(CNc2ccccc2O)cc1 | -5.66% |
| COc1ccccc1CNS(=O)(=O)c1cc2c3c(c1)CCC(=O)N3CCC2 | -12.5% |
| CCN(C[C@H]1N[C@@](CC)(C(=O)OC)[C@H]2C(=O)N(Cc3ccccc3)C(=O)[C@@H]12)S(=O)(=O)c1ccc(C(F)(F)F)cc1 | 7.2% |
| COc1cc2c(cc1OC)C(Cc1cc(OC)c(OC)cc1[N+](=O)[O-])=NCC2 | -18.3% |
| O=C1Nc2ccc([N+](=O)[O-])cc2C1=Nc1cccc(CO)c1 | 58.4% (active) |
| Cc1cc(OC(C)C(=O)Nc2ccc(S(=O)(=O)Nc3onc(C)c3C)cc2)cc(C)c1Cl (stereo unspecified) | 12.3% |
| O=C(NCc1ccc(F)cc1)c1cc(C2CCCCN2C(=O)C2CCCCC2)on1 (stereo unspecified) | -10.2% |
| O=S(=O)(Nc1ccc(O)c2ccccc12)c1ccc(OC(F)(F)F)cc1 | 10.3% |
| COc1cc(NC(=O)COC(=O)c2ccc([N+](=O)[O-])s2)cc(OC)c1OC | 81.3% (active) |
| COc1ccccc1N=Nc1c(O)[nH]c(=S)[nH]c1=O | 30.5% (active) |
| Oc1c(C=Nc2cccc3nsnc23)ccc2ccccc12 | 100% (active) |
| CC1=NN(c2ccc(Cl)c(C(=O)O)c2)C(=O)/C1=C/c1ccc(-c2ccccc2[N+](=O)[O-])o1 | 5.11% |
| COc1ccc(C(N)c2csc(NC(=O)Nc3cccc(C(F)(F)F)c3)n2)cc1 (stereo unspecified) | -16.9% |
| Cc1coc2c(O)cc3c(c12)OC1(N2CCCCC2)C(=O)NCCCC31 (stereo unspecified) | 47.2% (active) |
| Oc1c(Cl)cc(Cl)c(Cl)c1Cc1c(O)c(Cl)cc(Cl)c1Cl | 31.2% (active) |
| Cc1ccc(S(=O)(=O)/N=C2\C=C(NS(=O)(=O)c3ccc(C)cc3)C(=O)c3ccccc32)cc1 | 38.1% (active) |
| Cc1ccc(OCc2nnc(SC/C=C/c3ccccc3)n2Cc2ccco2)cc1 | 15.3% |

| SMILES | inhibition |
| --- | --- |
| CC(C)Oc1ccc(CN2CCC2(C)C(=O)NCc2ccc(C(F)(F)F)cc2)cc1 (stereo unspecified) | 8.85% |
| CC(=O)N(C1=C(Cl)C(=O)c2ccccc2C1=O)c1ccc(C(=O)O)cc1 | 101% (active) |
| CN1c2ccc(C=O)c3c(C=O)ccc(c23)N(C)C1(C)C | -100% |
| CCN(CC)C(=O)C1=C(C)N(Cc2ccc(C(C)(C)C)cc2)C(=O)C(CC(=O)NCc2cccc3ccccc23)C1 (stereo unspecified) | 3.3% |
| O=C1C=C(NS(=O)(=O)c2ccccc2)C(=O)c2ccccc21 | 15.4% |
| O=C1Nc2ccccc2-n2nnnc2C1N1CCN(c2cccc(C(F)(F)F)n2)CC1 (stereo unspecified) | -5.01% |
| COc1cccc(NC(=O)C(=O)c2cn(CC(=O)N3CCOCC3)c3ccccc23)c1 | 0.94% |
| O=C(Nc1cccc(S(=O)(=O)N2CCCCC2)c1)c1ccc2c(c1)OCO2 | -5.32% |
| O=C(NC1CCCCC1)N1CCc2[nH]c3ccccc3c2C1 | -22.6% |
| NC1=CC(=O)C(=O)c2cccnc21 | 95.4% (active) |
| Cc1ccnc(NS(=O)(=O)c2ccc(NC(=O)c3oc4ccccc4c3C)cc2)n1 | 5.34% |
| O=C(NC1=CC(=O)c2ccccc2C1=O)c1ccccc1 | 99.3% (active) |
| CCOc1cc(NC(=O)c2ccccc2C(=O)O)c(OCC)cc1NC(=O)c1ccccc1F | -9.49% |
| CCc1ccc2c(c1)NC(=O)C2(C)Cc1ccc(OC(F)(F)F)cc1 (stereo unspecified) | 3.85% |
| COCCNC(=O)Nc1ccc2nc(-c3ccco3)c(-c3ccco3)nc2c1 | 1.78% |
| CCOc1ccc(C(=O)Nc2ccc(S(=O)(=O)NCC3CCCO3)cc2)cc1OCC (stereo unspecified) | -7.98% |
| CCN(CC)C(=O)[C@@H]1C=C2c3cccc4[nH]c(Br)c(c34)C[C@H]2N(C)C1 | -5.37% |
| COCCn1nnnc1C(c1cc2ccc(OC)cc2[nH]c1=O)N1CCc2ccccc2C1 (stereo unspecified) | 20.7% |
| CCOC(=O)N1CCC(c2cc(=O)n(-c3ccccc3)[nH]2)CC1 | -6.72% |
| CCNC(=S)N1CCN(c2ncccn2)CC1 | -9.28% |
| Oc1ccc(/C=N/Nc2ccc(C(F)(F)F)cn2)cc1O | -17.2% |
| Cc1ccc(S(=O)(=O)N2[C@@H](c3ccc(Br)cc3)C(C(=O)O)=C[C@H]2CC2CCCC2)cc1 | 24.4% |
